# In PubChem BioAssay (EPA / NIEHS):
# Records with an inconclusive call do not appear. Active and inactive are the calls of the source. How the source made its calls, unless noted: active means hit-call score of the fitted dose curve at least 0.9, where 1 is the maximum; inconclusive means response in the unintended direction; inactive means score below 0.9.
# Key:
# [1] = molecular target: T1, Thyroid hormone receptor alpha (Rattus norvegicus) + Thyroid hormone receptor beta (Rattus norvegicus) (UniProt P18113+P63059); assay: TOX21_TR_LUC_GH3_Agonist_Followup: Tox21 GH3 Thyroid Hormone Receptor Agonism Luciferase Follow-Up Assay (AID 2283939)
# T1 sequence (P63059 whole entry, looked up): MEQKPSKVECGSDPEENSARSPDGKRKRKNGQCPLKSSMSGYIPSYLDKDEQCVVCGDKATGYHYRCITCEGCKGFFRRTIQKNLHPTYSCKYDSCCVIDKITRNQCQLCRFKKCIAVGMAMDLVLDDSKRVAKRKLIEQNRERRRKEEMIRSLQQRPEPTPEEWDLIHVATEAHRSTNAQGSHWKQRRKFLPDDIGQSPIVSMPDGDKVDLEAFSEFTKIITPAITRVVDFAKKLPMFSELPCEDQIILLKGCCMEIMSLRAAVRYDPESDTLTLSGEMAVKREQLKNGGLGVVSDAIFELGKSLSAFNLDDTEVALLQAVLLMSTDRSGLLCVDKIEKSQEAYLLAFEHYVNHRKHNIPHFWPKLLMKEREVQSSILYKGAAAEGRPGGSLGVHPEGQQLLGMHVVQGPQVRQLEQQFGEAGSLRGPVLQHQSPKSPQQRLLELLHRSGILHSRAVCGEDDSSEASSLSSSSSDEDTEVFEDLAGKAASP
# T1 sequence (P18113 whole entry, looked up): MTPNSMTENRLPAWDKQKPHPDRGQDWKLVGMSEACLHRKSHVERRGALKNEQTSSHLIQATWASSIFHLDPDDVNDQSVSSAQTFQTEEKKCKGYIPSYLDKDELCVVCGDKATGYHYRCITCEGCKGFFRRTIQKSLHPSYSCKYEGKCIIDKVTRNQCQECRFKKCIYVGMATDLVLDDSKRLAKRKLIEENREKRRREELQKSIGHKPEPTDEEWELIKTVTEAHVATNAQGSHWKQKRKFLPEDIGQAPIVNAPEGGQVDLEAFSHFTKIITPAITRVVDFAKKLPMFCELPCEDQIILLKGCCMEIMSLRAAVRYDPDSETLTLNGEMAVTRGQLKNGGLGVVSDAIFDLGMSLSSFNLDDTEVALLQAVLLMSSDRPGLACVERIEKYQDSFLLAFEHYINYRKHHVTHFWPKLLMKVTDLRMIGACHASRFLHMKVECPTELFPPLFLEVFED
# In short: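 Agonist-mode confirmatory run: 15 concentrations (5 nM to 92 uM final) on GH3 rat pituitary cells, 24 h at 37C/5% CO2, T3 as positive control. Luminescence read with ONE-Glo after 30 min.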
# THRA (gene 7067) = THRA (gene 7067) (UniProt P10827); assay: TOX21_TRA_COA_Agonist_Followup_ratio: Tox21 Thyroid Hormone Receptor alpha Agonism through Coactivator Recruitment Follow-Up Assay, Ratio (AID 2283948; active means hit-call score of the fitted dose curve at least 0.9, where 1 is the maximum; inactive means score below 0.9)
# Chain of THRA (gene 7067) (P10827 whole entry, looked up, the tested form may be a part): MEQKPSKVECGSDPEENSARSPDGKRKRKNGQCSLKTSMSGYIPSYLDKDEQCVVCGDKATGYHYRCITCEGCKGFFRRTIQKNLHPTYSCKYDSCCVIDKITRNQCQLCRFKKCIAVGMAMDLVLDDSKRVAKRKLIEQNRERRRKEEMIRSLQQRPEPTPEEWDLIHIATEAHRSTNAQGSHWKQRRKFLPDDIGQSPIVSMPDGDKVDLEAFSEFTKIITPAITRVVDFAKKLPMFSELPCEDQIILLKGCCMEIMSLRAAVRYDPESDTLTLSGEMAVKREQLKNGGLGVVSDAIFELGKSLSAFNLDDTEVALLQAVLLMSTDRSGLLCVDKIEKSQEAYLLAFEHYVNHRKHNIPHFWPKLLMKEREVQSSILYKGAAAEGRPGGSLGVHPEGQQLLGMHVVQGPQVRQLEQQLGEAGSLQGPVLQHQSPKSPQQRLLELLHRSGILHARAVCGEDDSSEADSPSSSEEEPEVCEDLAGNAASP
# In short: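 Cell-free TR-FRET coactivator recruitment: GST-tagged TRα LBD (2.5 nM) with 0.10% BSA was incubated with compound, then fluorescein-SRC-2 peptide (200 nM) and Tb-anti-GST antibody (2 nM) added. 520:495 nm ratio normalized to DMSO (0%) and T3 (100%).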
# THRB (gene 7068) = THRB (gene 7068) (UniProt P10828); assay: TOX21_TRB_BLA_Agonist_Followup_ratio: Tox21 Thyroid Hormone Receptor beta Agonism Beta-lactamase (BLA) Follow-Up Assay, Ratio (AID 2283954)
# Chain of THRB (gene 7068) (P10828 whole entry, looked up, the tested form may be a part): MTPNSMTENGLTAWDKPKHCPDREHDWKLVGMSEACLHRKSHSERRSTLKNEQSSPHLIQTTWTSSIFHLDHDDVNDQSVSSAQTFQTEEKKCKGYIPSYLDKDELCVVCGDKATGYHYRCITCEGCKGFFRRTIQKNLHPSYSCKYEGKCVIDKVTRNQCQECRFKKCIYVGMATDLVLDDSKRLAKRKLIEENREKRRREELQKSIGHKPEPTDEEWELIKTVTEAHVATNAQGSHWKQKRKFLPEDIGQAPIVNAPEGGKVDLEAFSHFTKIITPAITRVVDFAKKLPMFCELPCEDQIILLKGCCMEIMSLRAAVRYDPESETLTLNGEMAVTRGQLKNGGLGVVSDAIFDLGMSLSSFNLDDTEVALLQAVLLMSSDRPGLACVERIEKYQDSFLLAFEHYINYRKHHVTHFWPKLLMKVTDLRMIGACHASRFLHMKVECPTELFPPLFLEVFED
# In short: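 Agonist mode: compounds (11-point, triplicate) incubated 18 h with HEK293T cells carrying GAL4-DBD/human TRβ-LBD and UAS-β-lactamase. Blue/green (460/530 nm) FRET ratio read after 2 h CCF4-AM loading; CellTiter-Glo viability run in the same plates.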
# [2] = TOX21_PR_BLA_Followup_Agonist_viability: Viability Assessment in the Tox21 HEK293 Progesterone Receptor (PR) Agonism Beta-lactamase Follow-Up Assay (AID 2283935);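 further: signal loss means lower viability so actives are cytotoxic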
# In short: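 Cells were plated in medium with 2% charcoal-stripped FBS and rested 6 hr. Compounds in DMSO were then added for 16 hr at 37C, followed by the FRET substrate step and CellTiter-Glo luminescence after 30 min.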
# [3] = TOX21_PR_BLA_Followup_Antagonist_viability: Viability Assessment in the Tox21 HEK293 Progesterone Receptor (PR) Antagonism Beta-lactamase Follow-Up Assay (AID 2283936);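 further: cells exposed to compound with R5020 agonist for 16 h; hits lower the luminescence signal meaning cytotoxicity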
# In short: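 PR-UAS-bla HEK293T cells in medium with 2% charcoal-stripped FBS were treated with compounds plus R5020 for 16 hr at 37C. After the beta-lactamase read, CellTiter-Glo was added to the same wells and luminescence read after 30 min at room temperature.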
# PGR (gene 5241) [4] = molecular target: PGR (gene 5241) (UniProt P06401); assay: TOX21_PR_LUC_Followup_Agonist: Tox21 HEK293 Progesterone Receptor (PR) Agonism Luciferase Follow-Up Assay (AID 2283937; active means hit-call score of the fitted dose curve at least 0.9, where 1 is the maximum; inactive means score below 0.9)
# Chain of PGR (gene 5241) (P06401 whole entry, looked up): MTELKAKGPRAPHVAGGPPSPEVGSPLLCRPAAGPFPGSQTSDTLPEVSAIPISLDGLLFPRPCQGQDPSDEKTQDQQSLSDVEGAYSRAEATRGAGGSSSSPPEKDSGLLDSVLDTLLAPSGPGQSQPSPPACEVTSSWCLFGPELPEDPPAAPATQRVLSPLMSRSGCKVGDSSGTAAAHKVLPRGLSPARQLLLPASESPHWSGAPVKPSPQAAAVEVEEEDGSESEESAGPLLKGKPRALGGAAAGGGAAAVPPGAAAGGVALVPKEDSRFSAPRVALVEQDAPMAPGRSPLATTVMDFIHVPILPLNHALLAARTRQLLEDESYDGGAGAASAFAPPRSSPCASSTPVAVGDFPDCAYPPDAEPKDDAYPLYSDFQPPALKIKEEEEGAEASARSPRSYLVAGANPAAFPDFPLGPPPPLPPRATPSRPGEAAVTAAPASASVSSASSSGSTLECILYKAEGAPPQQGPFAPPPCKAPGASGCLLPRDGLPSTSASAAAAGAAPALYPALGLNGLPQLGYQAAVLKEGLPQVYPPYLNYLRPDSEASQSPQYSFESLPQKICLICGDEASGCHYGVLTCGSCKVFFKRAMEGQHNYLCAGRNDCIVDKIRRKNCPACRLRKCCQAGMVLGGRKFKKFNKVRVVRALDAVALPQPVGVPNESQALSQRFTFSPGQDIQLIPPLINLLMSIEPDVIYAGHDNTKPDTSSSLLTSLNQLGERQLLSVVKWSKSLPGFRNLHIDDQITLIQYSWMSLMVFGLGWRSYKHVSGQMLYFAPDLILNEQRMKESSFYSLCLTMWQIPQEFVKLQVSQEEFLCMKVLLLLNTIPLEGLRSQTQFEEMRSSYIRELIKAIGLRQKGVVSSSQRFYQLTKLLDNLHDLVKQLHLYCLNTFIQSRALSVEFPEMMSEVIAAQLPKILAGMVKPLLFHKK
# In short: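 Seed HEK293-PR-A-luc cells, wait 5 h, add compounds in DMSO, incubate 16 h at 37C, add ONE-Glo, read luminescence after 30 min. Activity is increase over DMSO controls; run with a viability counter-screen.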
# PGR (gene 5241) [5] = molecular target: PGR (gene 5241) (UniProt P06401); assay: TOX21_PR_LUC_Followup_Antagonist: Tox21 HEK293 Progesterone Receptor (PR) Antagonism Luciferase Follow-Up Assay (AID 2283938);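 further: curve fitted upward as signal gain over DMSO baseline despite antagonist label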
# In short: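 Luminescence from ONE-Glo was measured 30 min after reagent addition, following 16 h exposure of HEK293-PR-A-luc cells (3,000/well, plated 5 h earlier) to DMSO-dissolved compounds at 37C; DMSO served as baseline.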
# [6] = molecular target: T1, Thyroid hormone receptor alpha (Rattus norvegicus) + Thyroid hormone receptor beta (Rattus norvegicus); assay: TOX21_TR_LUC_GH3_Antagonist_Followup: Tox21 GH3 Thyroid Hormone Receptor Antagonism Luciferase Follow-Up Assay (AID 2283942)
# In short: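 In a GH3 luciferase reporter line, test chemicals spanning 92 uM to 5nM final are co-incubated 24 h with 1.0 nM T3. Activity is expressed as relative luminescence units and analysed relative to DMSO.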
# [7] = TOX21_PR_LUC_Followup_Agonist_viability: Viability Assessment in the Tox21 HEK293 Progesterone Receptor (PR) Agonism Luciferase Follow-Up Assay (AID 2283941);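 further: loss of signal means cytotoxicity so actives lower viability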
# In short: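 Multiplexed viability endpoint of the PR agonist luciferase follow-up: HEK293-PR-A-luc cells treated 16 h at 37C, with viability scored as decrease in CellTiter-Glo ATP signal.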
# [8] = TOX21_PR_LUC_Followup_Antagonist_viability: Viability Assessment in the Tox21 HEK293 Progesterone Receptor (PR) Antagonism Luciferase Follow-Up Assay (AID 2283940)
# Excerpt: TOX21_PR_LUC_Followup is a secondary assay for specificity for the TOX21_PR_BLA_Agonist assay. To differentiate true PR agonists from cytotoxic substances, this follow up assay is multiplexed with a cell viability assay.TOX21_PR_LUC_Followup_Antagonist_viability is an assay readout measuring cellular ATP content and detected with CellTiter-Glo Luciferase-coupled ATP quantitation.TOX21_PR_LUC_Followup_Antagonist_viability used a type of viability reporter where loss-of-signal activity can be used to understand changes in the cell viability. Furthermore, this assay endpoint can be referred to as a secondary readout, because this assay has produced multiple assay endpoints where this one serves a viability function. To generalize the intended target to other relatable targets, this assay endpoint is annotated to the cell cycle intended target family, where the subfamily is cytotoxicity.
# Quality Control Precautions: Maintain cells below 85-90% confluence in culture medium. […] Then 4 uL of ONE-Glo reagent (Promega, Madison, WI) was added to each plate using a BioRAPTR Flying Reagent Dispenser (FRD) workstation (Beckman Coulter, Indianapolis, IN, USA) and luminescence was quantified on a ViewLux (PerkinElmer, Shelton, CT) plate reader after 30 min incubation at room temperature.
smiles,measurement,setting,value
CCC1(c2ccccc2)C(=O)N=C(O)NC1=O (centres undefined),outcome,[1],inactive
same,outcome,THRA (gene 7067),inactive
same,outcome,THRB (gene 7068),inactive
O=C(O)C(Cl)Cl,outcome,[1],inactive
same,outcome,THRA (gene 7067),inactive
same,outcome,THRB (gene 7068),inactive
CO/N=C(/C(=O)OC)c1ccccc1COc1ccccc1C,outcome,[2],inactive
same,outcome,[3],inactive
same,outcome,PGR (gene 5241) [4],inactive
same,AC50,PGR (gene 5241) [5],31.5 µM (active)
same,AC50,[6],9.33 µM (active)
CCOP(=S)(OCC)SCSc1ccc(Cl)cc1,outcome,[2],inactive
same,outcome,[3],inactive
same,AC50,PGR (gene 5241) [5],20.4 µM (active)
CC(Cc1ccc(OCC(=O)O)cc1)NCC(O)c1csc(C(F)(F)F)n1 (centres undefined),outcome,[1],inactive
same,outcome,THRA (gene 7067),inactive
CCOP(=S)(Oc1ccc([N+](=O)[O-])cc1)c1ccccc1 (centres undefined),outcome,[3],inactive
same,AC50,PGR (gene 5241) [5],7.8 µM (active)
same,outcome,[7],inactive
O=S1(=O)OCC2C(CO1)C1(Cl)C(Cl)=C(Cl)C2(Cl)C1(Cl)Cl (centres undefined),outcome,[2],inactive
same,outcome,[3],inactive
same,AC50,PGR (gene 5241) [5],27.1 µM (active)
same,outcome,[8],inactive
same,outcome,[7],inactive
